Read-out in assay [1]: Interleukin-1 alpha (IL1a), IL1A (gene 3552)
The assay can be described thus: BSK_KF3CT_IL1a: BioMAP Diversity Plus: KF3CT Assay for Interleukin-1 alpha (IL1a) Biomarker Activity (AID 2283070). The note with it: primary human keratinocytes with fibroblasts; actives raise or lower the signal. An outline of the steps:
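Primary human keratinocyte plus foreskin fibroblast co-culture, dosed and measured at 24 h in 96-well plates. IL-1a level quantified by ELISA; bidirectional fit relative to DMSO.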

Read-out in assay [2]: TIMP metallopeptidase inhibitor 2 (TIMP2), TIMP2 (gene 7077)
The assay can be described thus: BSK_KF3CT_TIMP2: BioMAP Diversity Plus: KF3CT Assay for TIMP metallopeptidase inhibitor 2 (TIMP2) Biomarker Activity (AID 2283071). The note with it: primary human keratinocytes with fibroblasts; actives raise or lower the signal. An outline of the steps:
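Co-culture of human primary keratinocytes and foreskin fibroblasts, measured 24 h after chemical dosing. TIMP-2 quantified by ELISA and fitted in both directions relative to DMSO. Cytotoxicity checked in parallel cultures by SRB total-protein staining.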

Read-out in assay [3]: C-C motif chemokine 2 (Homo sapiens) (UniProt P13500)
In words: BSK_KF3CT_MCP1: BioMAP Diversity Plus: KF3CT Assay for Monocyte Chemoattractant Protein 1 (MCP1/CCL2) Biomarker Activity (AID 2283073). The note with it: primary human keratinocytes with fibroblasts; actives raise or lower the signal. The gist of the method: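 Human keratinocyte plus foreskin fibroblast primary co-culture exposed to chemical for 24 h. MCP-1 levels measured by ELISA. Bidirectional curve fitting relative to DMSO negative control as baseline.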

Read-out in assay [4]: Matrix Metallopeptidase 9 (MMP9), MMP9 (gene 4318)
In words: BSK_KF3CT_MMP9: BioMAP Diversity Plus: KF3CT Assay for Matrix Metallopeptidase 9 (MMP9) Biomarker Activity (AID 2283074).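 As to AC50: MMP9 protein level quantified by ELISA in the co-culture.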 The note with it: primary human keratinocytes with fibroblasts; actives raise or lower the signal. The gist of the method:
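Human keratinocyte and foreskin fibroblast co-culture exposed to chemicals for 24 h; MMP9 biomarker measured by ELISA, bidirectional fitting relative to DMSO; cytotoxicity tracked by SRB total protein staining in parallel cultures.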

Read-out in assay [5]: urokinase plasminogen activator (uPA), PLAU (gene 5328)
In words: BSK_KF3CT_uPA: BioMAP Diversity Plus: KF3CT Assay for urokinase plasminogen activator (uPA) Biomarker Activity (AID 2283075). The note with it: primary human keratinocytes with fibroblasts; actives raise or lower the signal. An outline of the steps:
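Primary human keratinocyte/foreskin fibroblast co-culture exposed to chemical; uPA measured by ELISA at 24 h. Bidirectional fit versus DMSO, with parallel SRB total-protein staining for cytotoxicity.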

Read-out in assay [6]: CD40, CD40 (gene 958)
In words: BSK_LPS_CD40: BioMAP Diversity Plus: LPS Assay for CD40 Biomarker Activity (AID 2283076). The note with it: primary human HUVEC with PBMC; actives raise or lower the signal. The gist of the method: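 Primary human umbilical vein endothelial cells co-cultured with peripheral blood mononuclear cells, LPS-stimulated, were dosed with chemical and read 24 h later. CD40 levels were measured by ELISA and fitted bidirectionally against DMSO as negative control and baseline.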

Read-out in assay [7]: E-selectin (Homo sapiens) (UniProt P16581)
The assay can be described thus: BSK_LPS_Eselectin: BioMAP Diversity Plus: LPS Assay for Eselectin Biomarker Activity (AID 2283077). The note with it: primary human HUVEC with PBMC; actives raise or lower the signal. The gist of the method: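 Human umbilical vein endothelial cells co-cultured with peripheral blood mononuclear cells under LPS stimulation; E-selectin measured by ELISA 24 h after chemical dosing. Activity fitted bidirectionally against DMSO as negative control and baseline.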

Read-out in assay [8]: Interleukin-8 (IL8), CXCL8 (gene 3576)
In words: BSK_LPS_IL8: BioMAP Diversity Plus: LPS Assay for Interleukin-8 (IL8) Biomarker Activity (AID 2283078). The note with it: primary human HUVEC with PBMC; actives raise or lower the signal. An outline of the steps: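 Human umbilical vein endothelial cells co-cultured with PBMC were stimulated with LPS; IL-8 levels were measured by ELISA 24 h after chemical dosing. Activity was fitted bidirectionally against DMSO as negative control and baseline.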

A short description of assay [9]: BSK_LPS_SRB: Viability Assessment in the BioMAP Diversity Plus: LPS Assay (AID 2283079).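 Also: total protein by sulforhodamine B absorbance as a cytotoxicity measure; measured one day after compound addition; fitted in both directions against DMSO so loss or gain of signal counts.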 The note with it: primary human HUVEC with PBMC. The gist of the method:
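Human umbilical vein endothelial cells co-cultured with PBMC (LPS system) were dosed for 24 h. Total protein was stained with 0.1% sulforhodamine B after 10% TCA fixation, read at 560 nm, and fitted bidirectionally against DMSO baseline.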

Read-out in assay [10]: Interleukin-1 alpha (IL1a), IL1A (gene 3552)
In words: BSK_LPS_IL1a: BioMAP Diversity Plus: LPS Assay for Interleukin-1 alpha (IL1a) Biomarker Activity (AID 2283080). The note with it: primary human HUVEC with PBMC; actives raise or lower the signal. An outline of the steps: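 Human umbilical vein endothelial cells co-cultured with peripheral blood mononuclear cells were LPS-stimulated and exposed to test chemicals for 24 h. IL-1 alpha was quantified by ELISA, with bidirectional curve fitting against DMSO as the negative control and baseline.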

Read-out in assay [11]: Monocyte Chemoattractant Protein-1 (MCP1), CCL2 (gene 6347)
In words: BSK_LPS_MCP1: BioMAP Diversity Plus: LPS Assay for Monocyte Chemoattractant Protein-1 (MCP1) Biomarker Activity (AID 2283081). The note with it: primary human HUVEC with PBMC; actives raise or lower the signal. The gist of the method: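 HUVEC plus PBMC co-culture (human primary cells, LPS system) exposed to test chemical for 24 h; MCP-1 measured by ELISA. Bidirectional curve fitting against DMSO baseline; parallel SRB total-protein staining flags overt cytotoxicity.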

The nature of assay [12]: BSK_LPS_PGE2: BioMAP Diversity Plus: LPS Assay for Prostaglandin E2 (PGE2) Biomarker Activity (AID 2283082).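 As to AC50: secreted prostaglandin E2 measured by ELISA in LPS-stimulated co-culture.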 The note with it: primary human HUVEC with PBMC; actives raise or lower the signal. An outline of the steps:
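HUVEC plus human PBMC co-culture stimulated with LPS; secreted PGE2 quantified by ELISA 24 h after chemical dosing. Activity fitted bidirectionally against DMSO baseline; parallel SRB staining (0.1% SRB after 10% TCA fixation, 560 nm) flags overt cytotoxicity.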

Read-out in assay [13]: Tissue Factor, F3 (gene 2152)
In words: BSK_LPS_TissueFactor: BioMAP Diversity Plus: LPS Assay for Tissue Factor Biomarker Activity (AID 2283084). The note with it: primary human HUVEC with PBMC; actives raise or lower the signal. An outline of the steps:
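Human umbilical vein endothelial cells co-cultured with peripheral blood mononuclear cells were dosed and stimulated with LPS. Cell-surface CD142 was quantified by ELISA at 24 h. Activity was fitted bidirectionally against DMSO baseline.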

Read-out in assay [14]: Tumor necrosis factor (Homo sapiens) (UniProt P01375)
In words: BSK_LPS_TNFa: BioMAP Diversity Plus: LPS Assay for Tumour Necrosis Factor alpha (TNFa) Biomarker Activity (AID 2283085). The note with it: primary human HUVEC with PBMC; actives raise or lower the signal. An outline of the steps: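 Human umbilical vein endothelial cells co-cultured with PBMC and stimulated with LPS. TNFa was measured by ELISA 24 h after chemical dosing, fitted bidirectionally relative to DMSO.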

Read-out in assay [15]: Vascular cell adhesion molecule 1 (VCAM1), VCAM1 (gene 7412)
The assay can be described thus: BSK_LPS_VCAM1: BioMAP Diversity Plus: LPS Assay for Vascular cell adhesion molecule 1 (VCAM1) Biomarker Activity (AID 2283086). The note with it: primary human HUVEC with PBMC; actives raise or lower the signal. An outline of the steps: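 Human umbilical vein endothelial cells co-cultured with PBMC and stimulated with LPS; VCAM-1 measured by ELISA 24 h after dosing. Bidirectional curve fitting against DMSO baseline; cytotoxicity tracked in parallel by SRB total-protein staining.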

Read-out in assay [16]: CD38, CD38 (gene 952)
The assay can be described thus: BSK_SAg_CD38: BioMAP Diversity Plus: SAg Assay for CD38 Biomarker Activity (AID 2283087). The note with it: primary human HUVEC with PBMC; actives raise or lower the signal. The gist of the method:
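Human HUVEC plus PBMC co-culture stimulated with superantigen; CD38 measured by ELISA 24 h after chemical dosing. Fluorescence read-out, bidirectional fit against DMSO; cytotoxicity tracked in parallel by SRB and Alamar Blue.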

Read-out in assay [17]: CD40, CD40 (gene 958)
In words: BSK_SAg_CD40: BioMAP Diversity Plus: SAg Assay for CD40 Biomarker Activity (AID 2283088). The note with it: primary human HUVEC with PBMC; actives raise or lower the signal. An outline of the steps:
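Human umbilical vein endothelial cells co-cultured with PBMC; CD40 levels measured by ELISA with fluorescence read-out 24 h after chemical dosing. Gain or loss of signal fitted bidirectionally against DMSO baseline.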

Read-out in assay [18]: CD69, CD69 (gene 969)
The assay can be described thus: BSK_SAg_CD69: BioMAP Diversity Plus: SAg Assay for CD69 Biomarker Activity (AID 2283089).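 As to AC50: cell surface CD69 protein quantified by ELISA with fluorescence detection.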 The note with it: primary human HUVEC with PBMC; actives raise or lower the signal. An outline of the steps:
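Values derive from bidirectional fitting relative to DMSO vehicle. Cells: umbilical vein endothelium plus peripheral blood mononuclear cells, treated 24 h before fluorescent ELISA for CD69.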

Read-out in assay [19]: Macrophage colony-stimulating factor (MCSF), CSF1 (gene 1435)
In words: BSK_LPS_MCSF: BioMAP Diversity Plus: LPS Assay for Macrophage colony-stimulating factor (MCSF) Biomarker Activity (AID 2283083). The note with it: primary human HUVEC with PBMC; actives raise or lower the signal. An outline of the steps:
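Human umbilical vein endothelial cells co-cultured with peripheral blood mononuclear cells were exposed to compound for 24 h. M-CSF levels were measured by ELISA, and bidirectional curve fitting used DMSO as the negative control and baseline.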

Broadly, the AC50 is the concentration at which the activity in the assay is half-maximal.

SMILES strings stand for the structures. “And” between values parts separate entries of the source, which are not always exact repeats. Equal values may be shown once. Some compounds were tested as several samples or in several runs, with calls that do not always agree. The source made the active and inactive calls. The calls were made as follows: active = hit-call score of the fitted dose curve at least 0.9, where 1 is the maximum; inactive = score below 0.9.

Sequence of E-selectin (Homo sapiens) (P16581 whole entry, looked up): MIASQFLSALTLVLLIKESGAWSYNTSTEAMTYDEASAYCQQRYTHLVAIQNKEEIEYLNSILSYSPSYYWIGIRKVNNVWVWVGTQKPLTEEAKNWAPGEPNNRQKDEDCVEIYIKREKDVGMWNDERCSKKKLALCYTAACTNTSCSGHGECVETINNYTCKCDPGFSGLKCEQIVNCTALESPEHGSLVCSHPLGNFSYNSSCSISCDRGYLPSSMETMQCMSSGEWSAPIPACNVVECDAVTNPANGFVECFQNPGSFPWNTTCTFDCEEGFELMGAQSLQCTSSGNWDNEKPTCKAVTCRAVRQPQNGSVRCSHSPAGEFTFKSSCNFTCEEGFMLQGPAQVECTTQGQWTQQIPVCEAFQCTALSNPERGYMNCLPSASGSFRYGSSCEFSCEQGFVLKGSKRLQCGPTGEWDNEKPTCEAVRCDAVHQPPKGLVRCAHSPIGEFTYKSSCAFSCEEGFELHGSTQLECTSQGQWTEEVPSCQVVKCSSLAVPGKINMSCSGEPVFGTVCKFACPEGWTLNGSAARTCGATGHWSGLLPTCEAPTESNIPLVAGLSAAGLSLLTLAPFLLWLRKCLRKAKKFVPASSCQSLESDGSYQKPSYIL
Sequence of Tumor necrosis factor (Homo sapiens) (P01375 whole entry, looked up): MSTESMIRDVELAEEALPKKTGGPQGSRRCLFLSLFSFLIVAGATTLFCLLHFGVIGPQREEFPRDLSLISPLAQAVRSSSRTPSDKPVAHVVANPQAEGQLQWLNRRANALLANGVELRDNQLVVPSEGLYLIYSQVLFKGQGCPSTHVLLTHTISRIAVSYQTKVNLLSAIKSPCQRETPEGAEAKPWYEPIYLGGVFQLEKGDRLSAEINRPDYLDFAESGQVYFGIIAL

On to `O=C(O)C(F)(F)C(F)(F)C(F)(F)C(F)(F)C(F)(F)C(F)(F)C(F)(F)C(F)(F)Cl`, for which the AC50 was 30 µM (active) and 20.5 µM (active) in assay [1]; 53.9 µM (active) and 52.6 µM (active) in assay [2]; 49.4 µM (active) and 55.1 µM (active) in assay [3]; 37.5 µM (active) and 40.3 µM (active) in [4]; 47.8 µM (active) and 47.2 µM (active) in [5]; 30 µM (active) in assay [7]. In addition, the AC50 was 5.95 µM (active) and 40.1 µM (active) in assay [8]; 48.4 µM (active) and 47.2 µM (active) in assay [9]; 21.9 µM (active) and 22 µM (active) in [12]; 30 µM (active) in assay [15]; 50.4 µM (active) and 30 µM (active) in assay [16]; 38.2 µM (active) and 45.9 µM (active) in [17]. The AC50 in [18] is 30 µM (active) and 45 µM (active). Moreover, the outcome in assay [6], in assay [7], in assay [10], in assay [11], in assay [13] and in [14] was inactive. For the same molecule, in [15], the outcome was inactive.
Consider `FC(F)(F)C(F)(F)C(F)(F)C(F)(F)C(F)(F)C(F)(F)CCS`, for which the result in [1], in assay [2], in assay [3], in [4], in assay [5] and in assay [6] was inactive. Further, the result in assay [7], in assay [8], in [9], in [10], in [11] and in assay [12] was inactive. Moreover, the result in assay [19], in assay [13], in [14], in assay [15], in assay [16] and in assay [17] was inactive. Further, the result in [18] was inactive.

The values are drawn from PubChem BioAssay (EPA / NIEHS).
